From PubChem BioAssay
A selection: hits, their analogues and other compounds. The true share with any hit is near 19%.
HT1080-NT tox: qHTS for induction of synthetic lethality in tumor cells producing 2HG: qHTS for the HT-1080-NT fibrosarcoma cell line. HT-1080-NT fibrosarcoma viability, CellTiter-Glo ATP luminescence, 48 h. Potency, µM (series often up to 46.1 µM), for the others: at the top dose activity, negative = less viability, most hits filed as cytotoxic. 360,000 compounds, 1.6% hits. AID 686970, 2013;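 further: NT is the 2HG producing partner of a matched IDH1 knockdown line; 0% = DMSO-treated cells and -100% = media-only wells without cells; nearly all actives have a fitted effect of over 55% in size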
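Viability of the 2HG-overproducing fibrosarcoma line after 48 hours of compound exposure at 37 degrees C was determined by luminescence with CellTiter-Glo, and concentration-effect curves were then fitted and categorized.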
KB-V1 MDR tox: qHTS assay for MDR1-selective chemotherapeutics: Primary screen using the drug-selected MDR subline cells KB-V1. Potency, µM (doses to about 46.1 µM), usual class: cytotoxic. 400,000 compounds, 3.4% hits. KB-V1 MDR cells viability, CellTiter-Glo, 72 h; further: nearly all actives have a fitted effect of over 60% in size
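Luminescent ATP read-out (CellTiter-Glo, 10 min) measures survival of drug-selected KB-V1 MDR cells after 72 h, 37 degrees C compound exposure. Medium: phenol-red-free DMEM, 10% FBS. Values from fitted concentration-response curves.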
TDP1 cell CPT: qHTS for Inhibitors of human tyrosyl-DNA phosphodiesterase 1 (TDP1): qHTS in cells in presence of CPT; Potency, µM (top dose mostly 46.2 µM), for the others: at the top dose activity change, negative = growth inhibition, usual class: inhibitors; chicken DT40 Tdp1-/-;hTDP1 cells + 20 nM CPT, ATP luminescence, 48 h; 420,000 compounds, 12% hits; further: nearly all actives have a fitted effect of over 55% in size
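Chicken DT40 Tdp1-/- cells stably complemented with human TDP1 were seeded at 400 cells/well in medium containing 20 nM camptothecin, exposed to pin-transferred compounds, and grown at 37 °C for at least 48 hr. Viability was read as ATP luminescence.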
HT1080 IDH1KD tx: qHTS for induction of synthetic lethality in tumor cells producing 2HG: qHTS for the HT-1080-IDH1KD cell line | HT-1080 IDH1 knockdown viability, ATP luminescence, 48 h | Potency, µM (titrated, usually from 46.1 µM), for inactives: at the highest dose activity, negative = toxicity, hits mostly cytotoxic | 360,000 compounds, 2% hits | AID 686971, 2013;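 further: 0% = DMSO wells and -100% = cell-free medium wells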
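Viability of IDH1-knockdown HT-1080 fibrosarcoma cells was assessed by CellTiter-Glo after 48 h at 37 °C with titrated compound; concentration-effect curves were classified by fit quality and response size.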
DT40 TDP1 no CPT: qHTS for Inhibitors of human tyrosyl-DNA phosphodiesterase 1 (TDP1): qHTS in cells in absence of CPT; DT40 Tdp1-/- hTDP1 cells, no CPT, ATP luminescence, 48 h; Potency, µM (titrated, usually from 46.2 µM), for inactives: at the top dose activity change, negative = growth inhibition, usual class: inhibitors; 420,000 compounds, 15% hits; AID 686978, 2013; further: nearly all actives have a fitted effect of over 55% in size
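Seeded 400 DT40-hTDP1 cells/well (vehicle DMSO, no 20 nM CPT); pinned compounds; ≥48 hr at 37 °C; CellTiter-Glo luminescence as viability measure.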
KB-3-1 tox: qHTS assay for MDR1-selective chemotherapeutics: Primary screen using the parental adenocarcinoma cell KB-3-1; KB-3-1 viability, CellTiter-Glo ATP luminescence, 72 h; Potency, µM (top dose mostly 46.1 µM), hits mostly cytotoxic; 400,000 compounds, 1.4% hits; further: nearly all actives have a fitted effect of over 60% in size
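Screening of KB-3-1 cells (DMEM, 10% FBS, phenol-red free) ran from lowest to highest compound concentration; after 72 h at 37 °C viability was read luminescently and curves fitted.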
* hit, by the source's call; i = inactive; u = inconclusive; x = no result shown; [ ] = remark or other dose. The call rests on the fitted dose curve; in most records, active means well fitted curve in the direction sought with a large enough effect; inconclusive means small, poorly fitted or top-dose-only effect, or another doubt; inactive means no such curve, though single readings can be large; an effect the other way counts as inactive or inconclusive. Unless noted, on the % scale 0 is the no-effect control and ±100 the full control effect; potency means the concentration at half of the fitted maximal effect.

SMILES | HT1080-NT tox | KB-V1 MDR tox | TDP1 cell CPT | HT1080 IDH1KD tx | DT40 TDP1 no CPT | KB-3-1 tox
O=C(Cc1cccc2ccccc12)N1CCN(c2ncccn2)CC1 | 17% | i | 1% | 10% | -13% | i
CC(=O)Nc1ccc(C2=CC(=O)C[C@H](c3ccc(Cl)cc3)C2)cc1 | -12% | i | 18µM* | -18% | 16µM* | i
CC(C)OCCCN1C(=O)c2[nH]nc(-c3ccccc3O)c2C1c1cccc(Cl)c1 (stereo unspecified) | u | 16µM* | 18µM* | u | 23µM* | u
O=C(O)c1ccc(N=Cc2c(O)ccc3oc4c(c23)CCCC4)cc1 | 0% | i | 16µM* | -9% | u | i
CC(C)c1ccc(NC(=O)C(=O)C2C(=O)Nc3ccccc32)cc1 (stereo unspecified) | 0% | i | 21µM* | -1% | 15µM* | i
CCC1=NN(C(=O)C(=O)Nc2ccc(OC)cc2)C(O)(C(F)(F)F)C1 (stereo unspecified) | 8.9µM* | i | -14% | 5µM* | -2% | i
COc1ccc(CNC(=O)CCC2N=C3c4ccccc4N=C(SCc4ccc(F)cc4)N3C2=O)cc1 (stereo unspecified) | x | i | u | x | 23µM* | i
CC(NC(=O)COc1ccc(N(C)S(=O)(=O)c2ccccc2)cc1)c1ccccc1 (stereo unspecified) | 5% | i | u | -3% | u | i
COc1cc2c(cc1OC)CN(Cc1cc(=O)n3cc(C)ccc3n1)CC2 | -5% | i | -5% | -6% | u | i
CCOC(=O)c1cc(-c2ccccc2)n(-c2cccc(C(=O)Nc3cccc(F)c3)c2)c1C | x | i | -110% | x | u | i
COc1ccc(C(=O)NCC(=O)OCc2cc(=O)n3nc(C4CCCCC4)sc3n2)cc1 | x | i | -25% | x | -5% | i
CCOCCn1c(=O)c2c(nc3n2CC(C)CN3CCc2ccccc2)n(C)c1=O (stereo unspecified) | 5% | i | 26µM* | 0% | u | i
CCOC(=O)c1noc2c1CCC2 | 19% | i | 22% | 15% | 14% | i
CC(C)(C)c1ccccc1OCC(O)CN1CCN(c2ccccn2)CC1 (stereo unspecified) | 0% | i | 16µM* | -1% | u | i
CCCCN(CC)CCNC(=O)CCn1cnc2onc(-c3ccc(F)cc3)c2c1=O | x | i | 26µM* | x | 23µM* | i
CC1CCCCN1Cc1c(O)ccc2c(=O)c(-c3ccc(Cl)cc3)coc12 (stereo unspecified) | 1% | i | 7.3µM* | -5% | 18µM* | i
CCOc1ccc(CCNC(c2nnc(-c3ccccc3)o2)c2ccccc2Cl)cc1OCC (stereo unspecified) | x | i | 15µM* | x | 15µM* | u
Cn1c(=O)c2c(-c3ccccc3Br)n(C(C)(C)C)cc2n(C)c1=O | x | i | 16µM* | x | 12µM* | i
COC(=O)[C@]12CCCCC=C1N(CCc1ccc(OC)c(OC)c1)C(=O)[C@H](CC(=O)N1CCCC1)C2 | 15% | i | u | 2% | u | i
Fc1c(F)c(F)c(/C=N/NC(=S)Nc2cccnc2)c(F)c1F | u | i | u | 16µM* | 18µM* | i
CCOC(=O)/C(C#N)=C/C1=C(N2CCCC2)CC(C)(CC)OC1 (stereo unspecified) | 21% | i | 3% | 17% | -24% | i
O=C(Nc1ccc(Cl)cc1)Nc1nnc(CSCc2ccccc2)s1 | 1% | 21µM* | 16µM* | 4% | 18µM* | i
CC1Cc2ccccc2N1C(=O)CO/N=C/c1ccccc1OC(F)F (stereo unspecified) | -2% | u | u | -19% | 21µM* | i
Cc1ccccc1OCc1nc2c3c(ncn2n1)-c1ccccc1CC31CCCC1 | 19% | u | u | 23% | 15µM* | u
O=C(CCNc1ccc(Cl)c(C(F)(F)F)c1)c1ccco1 | 4% | i | 7.3µM* | 9% | 9.2µM* | i
SMILES | HT1080-NT tox | KB-V1 MDR tox | TDP1 cell CPT | HT1080 IDH1KD tx | DT40 TDP1 no CPT | KB-3-1 tox
O=C(c1ccc(S(=O)(=O)N2CCOCC2)cc1)N1CCN(S(=O)(=O)c2ccc(Cl)s2)CC1 | 25% | u | u | 6% | 16µM* | i
COc1cccc(-c2nnn(CC(=O)N(CC(C)C)C3CCS(=O)(=O)C3)n2)c1 (stereo unspecified) | 9% | i | 11% | -5% | -21% | i
O=C(NCCNC(=O)c1ccccc1O)c1ccccc1O | 4% | i | u | -1% | -14% | i
COc1ccc(NC(=O)N2CCC3(CC2)CCN(C(=O)c2cc(C(F)(F)F)cc(C(F)(F)F)c2)CC3)cc1 | x | x | 0% | x | -28% | x
CCOC(=O)N1CCN(C(=O)/C(=C/c2ccc(OC)c(OC)c2)NC(=O)c2ccccc2)CC1 | 10% | i | -2% | 6% | -21% | i
COc1ccccc1CN1CCC2(CC1)CCN(C(C)=O)CC2 | x | x | 14% | x | 26% | x
C/C(=N\Nc1cccc([N+](=O)[O-])c1)c1cc(F)ccc1O | -11% | u | u | -13% | 13µM* | i
CC(/C=C/c1ccco1)=N\NC(=O)COc1ccc(C)c(C)c1 | 11% | i | -10% | 24% | -24% | i
COc1ccc(OCc2ccc(-c3nc(C#N)c(NCc4ccccc4)o3)o2)cc1 | x | i | u | x | u | i
Cc1ccc(C)c(OCC(=O)Nc2ccccc2C(=O)N2CCN(C)CC2)c1 | 5% | i | -3% | 11% | -28% | i
Cn1c(=O)c(-c2ccc(Cl)cc2)nc2cnc(Oc3ccccc3)nc21 | x | x | 3% | x | -15% | x
Cc1cccc(Oc2nc(-c3ccncc3)nc3ccccc23)c1 | u | i | u | u | u | i
CC(C)n1nc(C(=O)Nc2nnc(SCc3c(Cl)cccc3Cl)s2)c2ccccc2c1=O | -16% | i | 10µM* | 0% | u | i
COc1ccc(S(=O)(=O)N2CCC(C(=O)Nc3ccc(OC)c(OC)c3)CC2)cc1C | 0% | i | -14% | 1% | -18% | i
